KCNQ2 block = blocks the rat KCNQ2 potassium channel; O88943; B-score at 10 µM; hit rate 1.1% among 310,000; CHO-K1 KCNQ2, FluxOR thallium flux, 20 min; stronger effect = lower value;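 active means fluorescence ratio B-score at most minus 3 library SDs, with starting brightness B-score within 2 library SDs, cut at about -5.5 in these data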
Target sequence (O88943 whole entry, looked up): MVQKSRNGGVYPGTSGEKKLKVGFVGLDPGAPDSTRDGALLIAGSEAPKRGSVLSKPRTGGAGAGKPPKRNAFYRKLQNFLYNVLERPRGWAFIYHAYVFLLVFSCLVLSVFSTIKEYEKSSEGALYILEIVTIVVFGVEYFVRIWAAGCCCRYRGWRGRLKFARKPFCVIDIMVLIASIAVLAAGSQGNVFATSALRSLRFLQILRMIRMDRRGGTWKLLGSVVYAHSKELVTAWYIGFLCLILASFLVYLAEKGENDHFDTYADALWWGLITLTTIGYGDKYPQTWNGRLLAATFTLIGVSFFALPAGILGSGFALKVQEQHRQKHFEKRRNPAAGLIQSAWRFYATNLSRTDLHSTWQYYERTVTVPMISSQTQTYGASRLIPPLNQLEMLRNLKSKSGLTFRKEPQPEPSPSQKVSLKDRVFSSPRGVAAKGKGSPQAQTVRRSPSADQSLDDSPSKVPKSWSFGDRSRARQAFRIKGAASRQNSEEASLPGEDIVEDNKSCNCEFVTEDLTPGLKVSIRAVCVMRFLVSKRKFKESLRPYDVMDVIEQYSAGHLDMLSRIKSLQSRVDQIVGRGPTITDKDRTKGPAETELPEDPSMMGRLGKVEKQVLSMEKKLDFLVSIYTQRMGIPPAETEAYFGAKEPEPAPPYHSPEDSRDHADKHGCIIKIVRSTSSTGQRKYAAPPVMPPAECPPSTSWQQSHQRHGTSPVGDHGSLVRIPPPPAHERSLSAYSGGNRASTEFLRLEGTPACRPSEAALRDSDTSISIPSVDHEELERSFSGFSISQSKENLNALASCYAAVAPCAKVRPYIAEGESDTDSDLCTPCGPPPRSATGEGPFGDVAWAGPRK
KCNQ2 enhance = KCNQ2 (rat) channel potentiation | B-score at 10 µM | hit rate 0.54% among 310,000 | CHO-K1 KCNQ2, FluxOR thallium flux fluorescence; stronger effect = higher value | O88943;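 active means fluorescence ratio B-score at least 3 SD of library B-scores, with initial fluorescence B-score within 3 of them, cut at about 5.3 in these data; same plate scores as AID 2156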;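 further: B-score of peak minus minimum over baseline fluorescence ratio after K+ and Tl+ stimulus; positive B-score means potentiation of KCNQ2 with more thallium influx and brighter signal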
Kir21 conf inh = confirmation of mouse Kir2.1 potassium channel inhibitors; shares compounds with KCNQ2 enhance; Kir2.1-expressing cells, FluxOR thallium flux fluorescence; stronger effect = lower value; Tl flux remaining, % of negative control (stronger effect = lower value), % at 10 µM; hit rate 41% among 2,300;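 active means Primary-screen hit whose thallium flux fell at least 3 control SD below untreated wells in both duplicates, with normal baseline fluorescence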
HEK293 Tl flux = alters thallium flux in parental HEK293 cells, Kir2.1 counter-screen; hit rate 19% among 2,300; FluxOR thallium flux fluorescence; 0% = unstimulated blank wells; FluxOR signal as % of negative control (100 = no effect), % at 10 µM; shares compounds with KCNQ2 enhance;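 active means dye signal at least 3 control SD above or below untreated wells in both duplicates, raw fluorescence within 3, either direction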;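 further: percent is based on the flux ratio of peak minus minimum fluorescence over baseline F0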
CHO-K1 Tl ctr = counter-screen for KCNQ2 potentiators: effect in parental CHO-K1 cells; AID 2282; hit rate 43% among 1,200; FluxOR thallium flux fluorescence; zero = vehicle mean+3SD, 100% = vehicle-minus-blank window; activity increase over 3SD of controls, % at 10 µM; shares compounds with KCNQ2 enhance;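 active means signal rise of at least 3 SD above the untreated control mean, in both duplicate wells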;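 further: counter screen of KCNQ2 potentiator hits so any rise reflects channel-independent effects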
KCNQ1 sel pot = human KCNQ1 counter-target activity of KCNQ2 potentiators; hit rate 28% among 1,200; shares compounds with KCNQ2 enhance; AID 2283; activation over 3SD threshold, % at 10 µM; CHO KCNQ1 stable, FluxOR thallium flux fluorescence; beyond 3SD, as % of vehicle-control signal;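 active means fluorescence ratio rise of at least 3 SD of vehicle wells above their mean, in both replicate wells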
KCNQ2 pot conf = rat KCNQ2 channel potentiator confirmation; shares compounds with KCNQ2 enhance; CHO-KCNQ2 cells, FluxOR thallium flux fluorescence; potentiation, less the hit threshold, % at 10 µM; hit rate 68% among 1,200; AID 2287;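 active means fluorescence ratio rising 3 SD or more over the vehicle control mean in both replicates, plus primary screen hit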;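 further: peak minus minimum thallium fluorescence divided by baseline after K/Tl stimulus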
Kir2-1 sel = selectivity of KCNQ2 potentiators: effect on mouse Kir2.1. shares compounds with KCNQ2 enhance. HEK293 Kir2.1, FluxOR thallium flux fluorescence. activity over 3SD threshold, % at 10 µM. hit rate 2% among 1,200. AID 2345;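 active means fluorescence ratio rise of at least 3 SD above the vehicle-control mean, seen in both replicates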
KCNQ2 W236L MoA = rat KCNQ2 W236L mutant potentiation by KCNQ2 potentiators; shares compounds with KCNQ2 enhance; CHO KCNQ2-W236L, automated patch clamp current; current increase over 3SD of negative controls (%), stronger effect = higher value, % at 25 µM; hit rate 10% among 940; AID 2558;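 active means current increase at least 3 SD of the untreated controls above them in both duplicate recordings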
Large screens that a line does not name were inactive (follow-up assays come after a bar, where shown). This is a sample that favours compounds with a hit; in the whole collection about 1.6% have one here.

CC(NC(=O)CCCc1nnc2n(C)c(=O)c3sccc3n12)c1ccccc1 (stereo not given)	none
CC1CCN(C(=O)CCNS(=O)(=O)c2ccc3c(c2)c(=O)n(C)c(=O)n3C)CC1	none
COC(=O)CSc1nc2c(c(-c3ccc(C)o3)c1C#N)CCCC2	KCNQ2 enhance 22 | Kir21 conf inh inactive | HEK293 Tl flux inactive | CHO-K1 Tl ctr inactive | KCNQ1 sel pot inactive | KCNQ2 pot conf 41 | Kir2-1 sel inactive | KCNQ2 W236L MoA inactive
O=c1[nH]sc2ccccc12	KCNQ2 enhance 6.7 | Kir21 conf inh inactive | HEK293 Tl flux inactive | CHO-K1 Tl ctr 8.6 | KCNQ1 sel pot inactive | KCNQ2 pot conf inactive | Kir2-1 sel inactive | KCNQ2 W236L MoA inactive
CC1(C)CCc2cc(-c3ccnc(=S)[nH]3)ccc2O1	none (no result: KCNQ2 enhance)
COc1ccc(NC(=O)c2ccc(C)cc2)cc1	none (no result: KCNQ2 enhance)
COc1ccccc1N1CCN(C(=O)CSc2nc(-c3ccco3)cc(C(F)(F)F)n2)CC1	KCNQ2 enhance 12 | Kir21 conf inh inactive | HEK293 Tl flux inactive | CHO-K1 Tl ctr 16 | KCNQ1 sel pot 13 | KCNQ2 pot conf 11 | Kir2-1 sel inactive | KCNQ2 W236L MoA inactive
CO/N=C(\Cn1ncc(N2CCCC2)c(Br)c1=O)c1ccc(Cl)cc1	none (no result: KCNQ2 enhance)
CC1(c2nnc(Cc3ccccc3)o2)CC(c2ccccc2Br)=NO1 (stereo not given)	none (no result: KCNQ2 enhance)
Cc1nn(Cc2ccc([N+](=O)[O-])cc2)c(=O)n1-c1ccccc1	none
CN(C)CCNC(=O)COc1ccc(C23CC4CC(CC(C4)C2)C3)cc1	none (no result: KCNQ2 enhance) | Kir21 conf inh 41.0% | HEK293 Tl flux inactive
O=C(OC1CCCCC1)c1ccc(NC(=O)c2ccco2)cc1	none
COc1ccccc1C(=O)Nc1ccnn1C1CCN(CC2CC=CCC2)CC1 (stereo not given)	none
O=C(Nc1ncc2c(n1)-c1ccccc1CC2)c1cccs1	KCNQ2 enhance 9.7 | Kir21 conf inh inactive | HEK293 Tl flux inactive | CHO-K1 Tl ctr inactive | KCNQ1 sel pot inactive | KCNQ2 pot conf 29 | Kir2-1 sel inactive | KCNQ2 W236L MoA inactive
CNCc1cc(Br)c(OCC(=O)Nc2ccccc2OC)c(OC)c1	none
COC(=O)c1ccc(COc2ccccc2OC)o1	none
Cc1nn(Cc2c(F)c(F)c(F)c(F)c2F)c(C)c1NC(=O)c1nn(C)c(C)c1Br	none (no result: KCNQ2 enhance)
Cc1sc2ncnc(SCC(=O)c3cccs3)c2c1C	KCNQ2 enhance 6.9 | Kir21 conf inh inactive | HEK293 Tl flux inactive | CHO-K1 Tl ctr inactive | KCNQ1 sel pot inactive | KCNQ2 pot conf inactive | Kir2-1 sel inactive | KCNQ2 W236L MoA inactive
COc1ccc(C(=O)Nc2ccc(S(=O)(=O)Nc3nccc(C)n3)cc2)cc1[N+](=O)[O-]	none
CCCn1c(N)c(N(CCOC)C(=O)c2ccc([N+](=O)[O-])cc2Cl)c(=O)[nH]c1=O	none (no result: KCNQ2 enhance)
COc1ccc(-c2cc(C(=O)NN3CCOCC3)c3ccccc3n2)cc1OC	none
COc1cc(NS(=O)(=O)c2ccc3c(c2)oc(=O)n3C)cc(OC)c1OC	none (no result: KCNQ2 enhance)
CCOc1cc(C)c(Cl)cc1S(=O)(=O)NCc1ccco1	none (no result: KCNQ2 enhance) | Kir21 conf inh 55.5% | HEK293 Tl flux inactive
C=CCOn1c(-n2nc(C)cc2C)nc2ccccc2c1=O	none (no result: KCNQ2 enhance)
COc1ccc(COC(=O)CCS(=O)(=O)c2ccc(C)cc2)cc1F	none
O/N=C/c1ccc2ccccc2n1	none (no result: KCNQ2 enhance)
CC(=O)Nc1sc2c(c1C(c1ccccc1Cl)N1CCN(CCO)CC1)CCCC2 (stereo not given)	KCNQ2 enhance 5.29 | CHO-K1 Tl ctr inactive | KCNQ1 sel pot inactive | KCNQ2 pot conf 37.7 | Kir2-1 sel inactive | KCNQ2 W236L MoA inactive
Cc1ccc(N2CCN(C(=O)c3cc(-c4ccc(F)cc4)[nH]c3C)CC2C)cc1 (stereo not given)	none (no result: KCNQ2 enhance)
O=C(NCCCN1CCOCC1)/C(=C/c1cccs1)NC(=O)c1ccccc1	none
O=C(Cc1ccccc1)Nc1ccc2c(c1)CCC2	KCNQ2 enhance 6.5 | Kir21 conf inh inactive | HEK293 Tl flux inactive | CHO-K1 Tl ctr 17 | KCNQ1 sel pot inactive | KCNQ2 pot conf 81 | Kir2-1 sel inactive | KCNQ2 W236L MoA inactive
CCn1cc(C(=O)N[C@H](C(=O)NCCCN2CCOCC2)C(C)C)c(=O)c2cc3c(cc21)OCO3	none (no result: KCNQ2 enhance)
CCOCCCNC(=O)c1cc2c(s1)-c1ccccc1SC2	none
Cc1ccc(/C=C/C(=O)N2CCN(c3ccc(F)cc3)CC2)o1	none (no result: KCNQ2 enhance)
COc1cc(/C=C(/NC(=O)c2ccccc2)C(=O)Nc2ccc(O)cc2)c([N+](=O)[O-])cc1OC	none
Cc1cc(C)c(S(=O)(=O)NCCc2ccccc2)c(C)c1	none (no result: KCNQ2 enhance) | Kir21 conf inh 49.5% | HEK293 Tl flux inactive
Cc1cccc(/C=N\NC(=O)c2ccc(Cl)cc2)c1O	none
CC(C)(C)c1ccccc1OCC(=O)Nc1ccccc1C(=O)NCc1cccnc1	none | Kir21 conf inh 77% | HEK293 Tl flux inactive
Cc1cc(C)c(S(=O)(=O)N2CCN(C(=O)C(C)Cn3cncn3)CC2)c(C)c1 (stereo not given)	none
COc1ccc(-c2csc3nc[nH]c(=O)c23)cc1OC	none
CCCOc1ccc(C(=O)Nc2ccc(S(=O)(=O)NC3=NCCCCC3)cc2)cc1	none
COc1ccc(-c2cc(-c3ccc(C)cc3)n[nH]2)c(O)c1	KCNQ2 enhance 7 | Kir21 conf inh inactive | HEK293 Tl flux inactive | CHO-K1 Tl ctr 16 | KCNQ1 sel pot inactive | KCNQ2 pot conf inactive | Kir2-1 sel inactive
O=C1NC(=O)/C(=C\c2cn(CC(=O)N3CCOCC3)c3ccccc23)S1	none (no result: KCNQ2 enhance)
N/C(=N\OC(=O)Nc1ccccc1)c1cccc(C(F)(F)F)c1	KCNQ2 enhance 11 | Kir21 conf inh inactive | HEK293 Tl flux inactive | CHO-K1 Tl ctr inactive | KCNQ1 sel pot 9.0 | KCNQ2 pot conf 23 | Kir2-1 sel inactive | KCNQ2 W236L MoA inactive
O=C(NCCCN1CCOCC1)c1ccc2c(c1)N(Cc1ccccc1F)C(=O)c1ccccc1S2=O (stereo not given)	none (no result: KCNQ2 enhance)
COc1ccc(-c2nc(=S)c3ccc4ccccc4c3[nH]2)cc1	KCNQ2 enhance 19.8 | Kir21 conf inh inactive | HEK293 Tl flux 151.5% | CHO-K1 Tl ctr inactive | KCNQ1 sel pot inactive | KCNQ2 pot conf 22.8 | Kir2-1 sel inactive | KCNQ2 W236L MoA inactive
c1ccc(C2C/C(=N\N3CCOCC3)c3ccccc3O2)cc1 (stereo not given)	none (no result: KCNQ2 enhance)
COc1ccc(CN2C(=O)c3ccc(C(=O)O)cc3C2=O)cc1	none (no result: KCNQ2 enhance)
CCCc1cc(-c2[nH]ncc2-c2ccc(C(=O)OCC)o2)c(O)cc1O	none
CCOC(=O)C1CCN(S(=O)(=O)c2ccc(CNC(=O)c3ccccc3)s2)CC1	none
O=C(Nc1cccc(C(F)(F)F)c1)C1CCN(S(=O)(=O)c2cccnc2)CC1	none
Cn1c(CNC(=O)C2CCC(=O)N(CCc3cccc(F)c3)C2)nc2ccccc21 (stereo not given)	none
CCCCCCn1nc(C(=O)N(CCOC)c2c(N)n(CCCC)c(=O)[nH]c2=O)c2ccccc2c1=O	none (no result: KCNQ2 enhance)
c1ccc(COn2nnc3ccccc32)c(COn2nnc3ccccc32)c1	none (no result: KCNQ2 enhance) | Kir21 conf inh 72% | HEK293 Tl flux inactive
